Source: PubChem BioAssay (several laboratories)
A selection: hits, their analogues and other compounds. The true share with any hit is near 1.6%.
TNAP act mid DEA = human TNAP enzyme activators, primary screen, biochemical, luminescent, intermediate phosphate acceptor level. Alkaline phosphatase, tissue-nonspecific isozyme (Homo sapiens), P05186. purified TNAP, CDP-star luminescence, 100 mM DEA, 30 min; hits give high values; scale: 0 levamisole-inhibited, 1 vehicle-only enzyme. activation factor at 20 µM. 64,000 tested, under 10 active;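 active means activation factor of at least 2 at 20 µM, relative to controls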
Target sequence (P05186 whole entry, looked up): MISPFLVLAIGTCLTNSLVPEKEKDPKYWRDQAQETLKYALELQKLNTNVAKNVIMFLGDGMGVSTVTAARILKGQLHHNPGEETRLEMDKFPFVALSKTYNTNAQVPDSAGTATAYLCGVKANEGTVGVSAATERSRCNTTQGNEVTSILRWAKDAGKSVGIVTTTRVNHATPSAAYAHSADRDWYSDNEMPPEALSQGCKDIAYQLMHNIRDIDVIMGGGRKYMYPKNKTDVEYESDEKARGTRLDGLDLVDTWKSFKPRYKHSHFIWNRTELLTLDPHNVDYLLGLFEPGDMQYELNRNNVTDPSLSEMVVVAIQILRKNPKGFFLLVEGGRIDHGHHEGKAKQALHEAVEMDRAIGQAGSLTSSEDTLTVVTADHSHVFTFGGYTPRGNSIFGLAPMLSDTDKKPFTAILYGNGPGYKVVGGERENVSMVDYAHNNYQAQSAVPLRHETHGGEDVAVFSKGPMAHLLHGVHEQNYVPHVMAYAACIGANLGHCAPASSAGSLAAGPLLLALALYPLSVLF
PLAP act = PLAP enzyme activators, biochemical, luminescence, HTS; purified PLAP enzyme, luminescent substrate read-out; hits give high values; 96,000 compounds, 1.2% hits; activation fold at 20 µM; in the data active means activation fold above about 2
MT1-MMP txn act = MT1-MMP promoter reporter activation – cell-based, luciferase luminescence, primary screen | activation factor at 10 µM | 86,000 compounds, 0.16% hits | AID 750, 2007 | HT1080 MT1-MMP promoter luciferase reporter, overnight; hits give high values;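 active means activation factor of at least 2 for MT1-MMP transcription at 10 µM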
PTPN22 inh 2 = PTPN22 phosphatase inhibitors, primary screen, biochemical, DiFMUP fluorescence, 2 µM. recombinant LYP catalytic domain. 96,000 compounds, 0.21% hits. Tyrosine-protein phosphatase non-receptor type 22 (Homo sapiens), Q9Y2R2. AID 640, 2007. inhibition, % at 2 µM;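 active means inhibition at 2 µM at or above a set limit, the screen mean plus 3 SD, cut at about 24% in these data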;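 further: 0% = DMSO with enzyme and 100% = enzyme fully blocked by orthovanadate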
PTPN22 act = LYP phosphatase activators, primary screen, biochemical, DiFMUP fluorescence, 2 µM | recombinant LYP; 0 = plate median, 100 = signal doubled | 96,000 compounds, 0.11% hits | AID 697, 2007 | activation, % at 2 µM | Tyrosine-protein phosphatase non-receptor type 22 (Homo sapiens), Q9Y2R2;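 active means activation at 2 µM above a set limit, the mean plus 5 SD, cut at about 37% in these data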
* marks the source's active call; other numbers are inactive results; · = no result shown.

SMILES | TNAP act mid DEA | PLAP act | MT1-MMP txn act | PTPN22 inh 2 | PTPN22 act
O=C(c1ccc(F)cc1)c1cn[nH]c1-c1ccccc1O | 0.7 | 2.5* | 1.2 | -4 | 2
c1ccc(CNc2c3c(nc4ncnn24)CCCC3)nc1 | 1.5 | 2.5* | 1.2 | 10 | -10
CN(CC(=O)NC(=O)NCc1ccco1)Cc1nc2ccccc2c(=O)[nH]1 | 1.5 | 2.3* | 1 | · | ·
CCS(=O)(=O)N1CCC(C(=O)NCc2ccc(F)cc2Cl)CC1 | 0.9 | 1 | 1.3 | -4 | 3
CCCCN(CC)C(=O)Cn1cnc2ccc(S(=O)(=O)N3CCC(C)CC3)cc2c1=O | · | · | 1.3 | · | ·
CCCC(=O)Nc1nc(-c2ccc3c(c2)OCCO3)cs1 | 0.9 | 0.9 | 1.4 | 1 | -4
CC(Oc1ccccc1F)C(=O)Nc1ccc2ccccc2c1 (stereo not drawn) | · | · | 2* | 5 | -4
O=c1c2c(nc3cc(-c4ccc(F)cc4)[nH]n13)CCCC2 | 0.9 | 0.9 | · | -4 | 2
Cc1ccc(-c2cc(C(=O)N/N=C/c3ccco3)[nH]n2)cc1 | · | 2.2* | 1.1 | 6 | -4
COC(=O)c1nn(-c2ccccc2)c(=O)cc1Oc1ccccc1 | · | 1 | · | 0 | 0
COC(=O)c1ccc(CSc2nc3c(cnn3-c3ccc(C)cc3)c(=O)[nH]2)o1 | · | · | 1.2 | 2 | -1
CCc1cccc(NC(=O)CN(c2ccc(OC)cc2)S(=O)(=O)c2c(C)n[nH]c2C)c1 | 1 | 2.4* | 1.2 | -7 | 5
Cn1c(-c2c(N)n(CCc3ccccc3)c3nc4ccccc4nc23)nc2ccccc21 | · | 2.1* | 1.1 | 2 | -2
COC(=O)c1ccc(C(NC(=O)OCc2ccccc2)/C(F)=C/[C@@H](C)C(=O)N2CCN(C)CC2)cc1 (stereo partly drawn) | · | · | 1.5 | · | ·
Oc1c(CN2CCN(c3ccccn3)CC2)cc(Cl)c2cccnc12 | 0.8 | 1.8 | 0.8 | · | ·
Cc1ccc(S(=O)(=O)N2CCc3ccccc3C2CN2C(=O)c3ccccc3C2=O)cc1 (stereo not drawn) | · | 1.5 | · | 9 | -5
CC(=O)N1[C@H](C)C=C[C@]1(Cc1ccccc1)C(=O)NCc1ccc(C)o1 | · | · | 1 | · | ·
CCC1=C2CC[C@H]3C(=O)N(CC(=O)OC)C(=O)[C@H]3[C@H]2[C@@]2(Cc3ccccc3)C(=NCCOC)OC(=O)N2C1=O | · | · | 1.1 | · | ·
CCS(=O)(=O)N1CCN(c2ccccn2)CC1 | · | 0.9 | 1.1 | 7 | -6
CC1(C)C(=O)OC(c2ccccc2)C2(CCCC2)C1=O (stereo not drawn) | · | 0.9 | · | -1 | 3
Cc1cccc(NC(=O)CSc2nnc(-c3ccc(S(=O)(=O)N4CCCC4)cc3)o2)c1 | 0.9 | 2.1* | 0.9 | -10 | 9
O=C(NCc1ccccc1)c1n[nH]nc1-c1ccccc1O | 1 | 2.9* | 1.4 | · | ·
CCCc1cc(-c2[nH]ncc2-c2ccc(C(=O)OCC)o2)c(O)cc1O | 1.1 | 2.1* | 1.1 | -3 | 0
CCOc1ccc(C)cc1S(=O)(=O)NC1CCCCC1 | 0.9 | 2.2* | 1.2 | -9 | 3
CCOC(=O)c1ccc(N2C(=O)c3n[nH]c(C)c3C2c2ccco2)cc1 (stereo not drawn) | 1.1 | 2.7* | 1.1 | 0 | -2
SMILES | TNAP act mid DEA | PLAP act | MT1-MMP txn act | PTPN22 inh 2 | PTPN22 act
COc1ccc(-n2c(O)cnc2Nc2nc(C)cc(C)n2)cc1OC | · | 2.7* | 1.2 | 0 | 0
Cc1cccc(CSc2ncnc3nc[nH]c23)c1 | 1 | 2.2* | · | · | ·
COc1ccc(-c2[nH]ncc2Oc2ccccc2OC)c(O)c1 | 1.2 | 2.5* | 1.2 | -5 | 2
CC(=O)NCCn1c(SCc2ccccc2C)nc2ccccc2c1=O | · | 1.3 | 1 | -4 | 7
COc1ccc(-c2nc(C(N)=O)c3[nH]c(=O)n(-c4ccccc4OC)c3n2)c(OC)c1 | 1 | 2.4* | 1.3 | -3 | 0
Cc1ccc(C)c(NC2=NC3(CCCCC3)N=C(N)N2)c1 | · | · | 1.2 | -3 | 4
Cc1ccccc1CN(c1ccc(C(=O)Nc2ccccc2C(=O)N2CCCC2)cc1)S(C)(=O)=O | · | 2* | 1.2 | -10 | 12
Nc1ncnc2nc(SCc3ccccc3)[nH]c12 | 0.6 | 2* | 1.2 | 11 | -8
Cc1cccc(N2CCN(C(=O)CCc3nc4ccccc4[nH]3)CC2C)c1 (stereo not drawn) | · | 2.2* | · | -11 | 7
CCCN(c1ccc(OCC)cc1)c1ncnc2nc[nH]c12 | 1.1 | 2.1* | 1.1 | · | ·
CCOC(=O)C1=C(C)NC(=O)CC1c1cc2c(cc1Br)OCO2 (stereo not drawn) | 0.9 | 1 | 1.1 | · | ·
Cc1cccc(Nc2nnc(SCc3cn4ccsc4n3)s2)c1 | 0.9 | 2.1* | 1.2 | -1 | 1
O=C(c1ncn[nH]1)N1CCN(c2nc(-c3ccccc3)cs2)CC1 | 1 | 2.6* | 1.4 | -11 | 8
COC(=O)C1=C(C)OC(N)=C(C#N)C1c1c(C)nn(-c2ccccc2)c1Cl (stereo not drawn) | 0.9 | 1.3 | 1.1 | 3 | -3
Cn1cc(C(=O)c2ccc(Cl)cc2Cl)cc1C(=O)N/N=C(\N)COc1cccc(C(F)(F)F)c1 | · | 2* | · | 4 | -4
Cc1[nH]n(-c2ccccc2)c(=O)c1Sc1ccc(Cl)cc1 | · | 1 | 1.1 | 11 | -7
COc1ccc(-c2csc(NC(=O)C3CCCCN3S(=O)(=O)c3ccccc3)n2)cc1 (stereo not drawn) | · | 1 | 1.1 | 10 | -7
O=C(Nc1ccccc1N1CCCC1)c1cc2ccccc2o1 | 0.8 | 1 | 2* | 0 | 0
CCOC(=O)c1[nH]cnc1C(=O)Nc1ccncc1 | 1 | 2.5* | · | -19 | 14
COC(=O)[C@@]1(Cc2ccccc2)[C@H]2c3cc(C(=O)N(C)C)n(C[C@H](O)CO)c3C[C@H]2CN1C(=O)c1ccccc1 | · | · | 1.1 | · | ·
Cc1ccc(-c2cc(NC(=O)CSc3n[nH]c(N)n3)n(-c3ccccc3)n2)cc1 | · | 2.3* | · | 4 | -1
COC(=O)[C@@]1(Cc2ccc(OC)cc2)[C@H]2c3cc(C(=O)N4CCCC4)n(Cc4ccc(C)c(F)c4F)c3C[C@H]2CN1C(=O)c1ccccc1 | · | · | 1 | · | ·
Cc1cccc(C)c1NC1=NC2(CCCCC2)N=C(N)N1 | 0.9 | 1 | 1.2 | -6 | 3
CS(=O)(=O)N1CCC(C(=O)c2cccc(Cl)c2)CC1 | 1 | 1 | 1.1 | 4 | -4
O=C(c1cc2ccccc2oc1=O)N(Cc1ccccc1)Cc1ccc2c(c1)OCO2 | · | · | 2.5* | -6 | 5
c1ccc2c(c1)ncn2-c1ncnc2sc3c(c12)CCCC3 | · | 1 | 1.2 | 7 | -5
Cc1ccc(NC(=O)CSc2nc3ccccc3c(=O)n2CCCN2CCCCC2)cc1C | · | 2.6* | 0.9 | -9 | 11
CCOc1ccccc1OCCCCCc1c(C)n[nH]c1C | 1.1 | 1.5 | 1.1 | 0 | -3
Brc1ccccc1-c1nnc(CSc2nnnn2-c2ccccc2)o1 | 0.8 | 2.1* | 1.2 | 8 | -10
CCOC(=O)c1c(NC(=O)CSc2n[nH]c(N)n2)sc(CC)c1C | 1.1 | 2.2* | 1.1 | · | ·
